This is part of a sample that, as a whole, favours compounds with a hit. Of some 83,000 tested, about 20% had one in any assay.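 Cells were grown in 96-well plates and exposed to the test compound at a single concentration for 48 hours; results are reported as percent growth, with values below 10 considered active.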 A number with no mark means an inactive call. Calls of active or inactive are those of the source.

Among the test systems are T-47D breast; BT-549 breast; MDA-MB-435 melanoma; SW-620 colon; MCF7 breast; HCT-116 colon; HCC-2998 colon; KM12 colon.
Common to all, as to assay: NCI-60 one-dose screen, 48 h (100 = growth as untreated, 0 = no growth, -100 = all killed)
Conditions in all cases: 10 µM unless noted

Take `COc1ccc2c(c1)c(-c1nc(-c3cn(C)c4ncccc34)cs1)cn2CCN`: the growth with T-47D breast is -0.878% (active); in the assay on BT-549 breast, 96.9%; in the assay with MDA-MB-435 melanoma, 95.4%; with SW-620 colon, 62.3%; in the assay with MCF7 breast, 16.6%; in the assay on HCT-116 colon, 80.5%. For the same molecule, the growth is 55% in the assay on HCC-2998 colon and 45% in the assay with KM12 colon.
In the case of `O=C1c2cc3c(cc2-c2c1c1ccc(F)cc1c(=O)n2CCCN1CCOCC1)OCO3`, the growth is 28.4% in the assay on T-47D breast; 47.5% in the assay with BT-549 breast; 65.6% in the assay on MDA-MB-435 melanoma; 48.8% in the assay on SW-620 colon; 13.5% with MCF7 breast; 45.2% in the assay on HCT-116 colon. The figures for the growth in the assay on HCC-2998 colon and with KM12 colon were 77.8% and 69.8%, respectively.
For the molecule `COc1ccc2c(c1)c(-c1nc(-c3c[nH]c4ncccc34)cs1)cn2CCN`, the growth in the assay on T-47D breast is 25.7%; in the assay on BT-549 breast it was 88.2%; in the assay with MDA-MB-435 melanoma it was 68.9%; in the assay with SW-620 colon, 55.3%; with MCF7 breast, 36.5%; in the assay on HCT-116 colon, 53.5%. For the same molecule, the growth is 94.9% with HCC-2998 colon and 24.4% with KM12 colon.
Take `CC(Cc1ccco1)C(=O)NC(N)=O` (stereo not given): the growth in the assay on T-47D breast is 114%; with BT-549 breast, 106%; in the assay on MDA-MB-435 melanoma, 105%; with SW-620 colon, 104%; in the assay with MCF7 breast, 102%; in the assay with HCT-116 colon, 106%. The growth in the assay on HCC-2998 colon and in the assay on KM12 colon was 105% throughout.
With `O=P(O)(c1ccccc1)c1ccccc1I`, the growth is 84.5% with T-47D breast; 100% in the assay on BT-549 breast; 104% in the assay with MDA-MB-435 melanoma; 94.9% with SW-620 colon; 96.6% in the assay with MCF7 breast; 76.7% with HCT-116 colon. Further, the growth in the assay with HCC-2998 colon is 107%; with KM12 colon, 103%.
For the molecule `O=C1OC(c2ccc(Cl)c(Cl)c2)=C/C1=C/c1cccc([N+](=O)[O-])c1`, the growth in the assay with T-47D breast was 96.7%; in the assay on BT-549 breast it was 111%; in the assay on MDA-MB-435 melanoma, 104%; with SW-620 colon, 102%; with MCF7 breast it was 101%; with HCT-116 colon, 86.5%. The growth in the assay with HCC-2998 colon is 103%; with KM12 colon, 104%.
Take `Clc1ccccc1-c1nc(Nc2nc3ccccc3s2)nc(C(Cl)(Cl)Cl)n1`: the growth was 38.7% in the assay with T-47D breast; 84.2% in the assay with BT-549 breast; 49% with MDA-MB-435 melanoma; 39.5% in the assay with SW-620 colon; 32.6% with MCF7 breast; 19.1% in the assay with HCT-116 colon. The values for the growth in the assay with HCC-2998 colon and with KM12 colon were 54.1% and 31.3%, respectively.
For `O=C1NC(c2ccc(Cl)c(Cl)c2)=C/C1=C\c1ccccc1`, the growth was 12.5% in the assay on T-47D breast; 86.2% in the assay with BT-549 breast; 86.6% in the assay on MDA-MB-435 melanoma; 56.8% in the assay on SW-620 colon; 63.1% in the assay with MCF7 breast; 26.5% in the assay with HCT-116 colon. Also, the growth was 103% with HCC-2998 colon and 89.2% in the assay on KM12 colon.
With `C=C(C)[C@@H]1CC[C@]2(C(=O)OC)CC[C@]3(C)[C@H](CC[C@@H]4[C@@](C)(CC/C(N)=N/O)[C@H](C(=C)C)CC[C@]43C)[C@@H]12`, the growth in the assay with T-47D breast is 91%; in the assay with BT-549 breast, 97.8%; in the assay on MDA-MB-435 melanoma it was 101%; with SW-620 colon it was 97.4%; with MCF7 breast, 88.3%; in the assay with HCT-116 colon, 89.8%. Moreover, the growth in the assay with HCC-2998 colon was 96.3%; in the assay on KM12 colon, 99.1%.
For `C=C(C)[C@@H]1CC[C@]2(CN)CC[C@]3(C)[C@H](CC[C@@H]4[C@@](C)(CCCN)[C@H](C(=C)C)CC[C@]43C)[C@@H]12`, the growth in the assay with T-47D breast is 88.6%; in the assay with BT-549 breast it was 92.1%; in the assay with MDA-MB-435 melanoma, 96.2%; in the assay on SW-620 colon it was 88.9%; with MCF7 breast, 71.8%; with HCT-116 colon, 50.1%. Further, the figures for the growth with HCC-2998 colon and in the assay on KM12 colon were 77% and 88.1%, respectively.
Consider `CCCCC[C@H]1C/C=C2/C(=O)C(Cl)=C[C@@H]2C/C=C\CCCC(=O)O1`, for which the growth in the assay on T-47D breast is -33.7% (active); with BT-549 breast it was -77.3% (active); with MDA-MB-435 melanoma, -48.2% (active); with SW-620 colon it was -48.8% (active); in the assay on MCF7 breast, 0.987% (active); in the assay with HCT-116 colon it was -86.9% (active). Further, the growth in the assay with HCC-2998 colon is -68.7% (active); in the assay with KM12 colon, -33.9% (active).
As for `COc1cc(/C=C/c2cc(/C=C/c3ccc(O)c(OC)c3)n(-c3ccccc3)c(=O)n2)ccc1O`, the growth with T-47D breast was 71.4%; in the assay with BT-549 breast, 56.9%; with MDA-MB-435 melanoma, 73.1%; in the assay with SW-620 colon, 78.4%; in the assay on MCF7 breast it was 40.8%; in the assay on HCT-116 colon it was 55.6%. In addition, the growth is 104% in the assay with HCC-2998 colon and 63.2% in the assay on KM12 colon.
For the molecule `CCN(CC)C(=O)CCCCCn1c2ccccc2c2c3c(c4c5ccccc5[nH]c4c21)C(=O)N(O)C3=O`, the growth was 28.2% with T-47D breast; 56.8% in the assay with BT-549 breast; 25.3% with MDA-MB-435 melanoma; 70.1% in the assay on SW-620 colon; 18.5% in the assay on MCF7 breast; 37.8% in the assay with HCT-116 colon. Besides, the growth was 44% in the assay on HCC-2998 colon and 30.8% in the assay with KM12 colon.
As for `COc1cc(-c2cc(-c3nc4ccc(F)cc4[nH]3)[nH]n2)cc(OC)c1OC`, the growth was -21.3% (active) in the assay with T-47D breast; 6.58% (active) in the assay with BT-549 breast; 5.65% (active) in the assay with MDA-MB-435 melanoma; 52.1% with SW-620 colon; 9.15% (active) in the assay on MCF7 breast; 31.2% in the assay with HCT-116 colon. The growth in the assay on HCC-2998 colon is 66.6%; with KM12 colon it was 12.9%.
As for `COc1cc2ncnc(Nc3ccc(Oc4ccnc(C)c4)c(C)c3)c2cc1NC(=O)CC1CCSS1` (stereo not given), the growth was -66% (active) with T-47D breast; -48.4% (active) with BT-549 breast; -33.4% (active) in the assay with MDA-MB-435 melanoma; -33.7% (active) with SW-620 colon; -69.6% (active) in the assay on MCF7 breast; -65.5% (active) in the assay with HCT-116 colon. Moreover, the results for the growth with HCC-2998 colon and in the assay on KM12 colon were -88.6% (active) and -68.8% (active), respectively.

The values are drawn from PubChem BioAssay (NCI).
